Experimental data as given in the supplement of paper PMC12494721.
Structures can show the parent of a compound that is named as a salt.

Test system: Escherichia coli IAI1
Assay: growth (OD595) fold change vs plate DMSO controls (fold change (ratio)); higher = more growth
Details: incubation time: 27 h, anaerobic, 37 °C
Procedure, shortened: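 Growth is calculated as fold change against the median of the DMSO control wells on each plate. Readings at 595 nm from anaerobic mGAM cultures (96-well, 27 h, 37 °C) were blank-subtracted, background-corrected with 20 µM compound solutions in water, and converted to OD by a calibration factor of 5. Fold changes above 1.5 were recorded as NA, and results are means of 2 biological replicates.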

Row | Compound | growth
1 | CC(=O)Nc1ccc(O)cc1 [Acetaminophen] (20 µM) | 0.986
2 | CC(C)(C)CC(C)(C)c1ccc(OCCOCC[N+](C)(C)Cc2ccccc2)cc1 [Benzethonium chloride] (20 µM) | 0.964
3 | C[C@H]1[C@H](NC(=O)/C(=N\OC(C)(C)C(=O)O)c2csc(N)n2)C(=O)N1S(=O)(=O)O [Aztreonam] (20 µM) | 1.04
4 | Nc1ccn([C@@H]2CS[C@H](CO)O2)c(=O)n1 [Lamivudine] (20 µM) | 0.995
5 | Cc1nnc(SCC2=C(C(=O)O)N3C(=O)[C@@H](NC(=O)Cn4cnnn4)[C@H]3SC2)s1 [Cefazolin sodium salt] (20 µM) | 0.0255
6 | CN(C)CCCN1c2ccccc2CCc2ccccc21 [Imipramine hydrochloride] (20 µM) | 1.15
7 | Clc1ccccc1CN1CCc2sccc2C1 [Ticlopidine hydrochloride] (20 µM) | 0.944
8 | COc1ccc(CCN(C)CCCC(C#N)(c2ccc(OC)c(OC)c2)C(C)C)cc1OC (configuration not stated) [Verapamil hydrochloride] (20 µM) | 1.13
9 | Cc1cnc(NC(=O)C2=C(O)c3ccccc3S(=O)(=O)N2C)s1 [Meloxicam] (20 µM) | 0.997
10 | C=C[C@H]1CN2CC[C@H]1C[C@@H]2[C@@H](O)c1ccnc2ccc(OC)cc12 [Quinidine hydrochloride monohydrate] (20 µM) | 1.01
11 | C[C@H](CS)C(=O)N1CCC[C@H]1C(=O)O [Captopril] (20 µM) | 0.976
12 | CC(C)Cc1ccc([C@H](C)C(=O)O)cc1 [(S,+) Ibuprofen] (20 µM) | 0.797
